Data: PubChem BioAssay AID623868 (Vanderbilt High Throughput Screening Facility, 2012)
In all, about 2,100 compounds went through this assay and about 760 (36%) were called active. These entries were drawn from the full list. A number with no mark means an inactive call.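 Rule for the calls: active = thallium-flux fluorescence traces judged by eye to show enhanced or reduced glutamate response, manual score 1 or -1, so both directions (some results past the limit were not filed as active); inactive = the rest, including fluorescent or raised-baseline compounds.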

Assay: thallium influx changes without GIRK channels – cell-based, HEK-293 rmGlu8, no GIRK, thallium flux, counter-screen for GIRK activator project, confirmation (AID 623868);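 note: extra codes mark interference with 3 for fluorescent and 4 for baseline rise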
Conditions: thallium flux fluorescence, at 10 µM, actives lie on both sides, codes: 1 enhancer, -1 blocker, 0 none, thallium stimulus containing EC20 glutamate

Row | SMILES | manual score
1 | O=c1c2ccccc2c(C=NCc2ccccn2)c(O)n1-c1ccccc1 | 0
2 | N#CCSc1nc2ccc(N3CCOCC3)cc2c(=O)n1CCc1ccccc1 | 0
3 | Cc1cc(C)nc(N(C#N)Cc2ccc(Br)cc2)n1 | 0
4 | Cc1ccc(NC(=O)c2ccc(COc3ccc4c(c3)CCC4)cc2)c(C)c1 | 0
5 | CC1Cc2nc(SCC(=O)Nc3nc4ccccc4s3)n(C)c(=O)c2S1 (centres undefined) | -1 (active)
6 | CCNC(=S)Nc1nc2c(cc1C(=O)OCC)CCCC2 | 1 (active)
7 | Cn1cccc1-c1nc2ccc(NC(=O)c3cccs3)cc2[nH]1 | 0
8 | CNC(=S)N1CCN(c2ccc(OC)cc2)CC1 | 0
9 | Cc1oc(-c2ccccc2F)nc1CS(=O)(=O)CC(=O)NCCN(C)C1CCCCC1 | 0
10 | CCCN1CCC(NC(=O)Nc2ccc(F)cc2F)CC1 | 0
11 | COc1ccc(/C=N/NC(=O)c2nc(-c3ccccc3)cc(-c3ccccc3)n2)cc1 | 0
12 | CCOn1c(=O)c(-c2cccs2)[n+]([O-])c2ccccc21 | 3
13 | Cc1[nH]n(-c2ccccc2)c(=O)c1/C=N/c1ccccn1 | 1 (active)
14 | COc1cc2cnncc2cc1OC | 0
15 | CC1CCc2c(sc(NC(=O)C(=O)NCc3ccco3)c2C#N)C1 (centres undefined) | 1 (active)
16 | O=C(N1CCCCC1)N1CCN(C(=O)N(c2ccccc2)c2ccccc2)CC1 | 0
17 | CCCOC(=O)c1ccc(NC(=O)c2ccoc2C)cc1 | 0
18 | CCC(=O)c1ccc(N2CCN(C(=O)c3cc([N+](=O)[O-])ccc3N3CCN(C)CC3)CC2)c(F)c1 | 0
19 | C#CCSc1nnc(-c2cccc3ccccc23)o1 | 0
20 | CCCCNc1c2c3c(cccc3n(C)c1=O)C(=O)c1ccccc1-2 | 3
21 | COc1ccc(Br)cc1CNC(=O)Nc1cccs1 | 0
22 | CCCCn1c(SCC(=O)/C(C#N)=C(\C)N)nc2ccccc2c1=O | 1 (active)
23 | Cc1cc(N2CCN(c3ccccc3)CC2)nc(NCc2ccccc2)n1 | 0
24 | Cn1ncc2cc(NC(=S)NC(=O)c3ccccc3)ccc21 | 1 (active)
25 | O=C(Nc1nnc(-c2cccs2)o1)c1cccc(C(F)(F)F)c1 | 1 (active)
26 | CCSc1nnc(NC(=O)c2nn(C(C)C)c(=O)c3ccccc23)s1 | -0.5
27 | Cc1ccc(-c2[nH]nc3c2C(c2ccoc2)C(C#N)=C(N)O3)cc1C (centres undefined) | 0

Row | SMILES | manual score
28 | Cc1ccc(OCC(O)Cn2c(=N)n(CCN3CCCCC3)c3ccccc32)cc1 (centres undefined) | 0
29 | Cc1nccn1CCc1nc(N)nc(N)n1 | 0
30 | COC(=O)c1ccc(CSc2nnc(Nc3ccccc3OC)s2)o1 | 0
31 | O=C(NC(=S)Nc1nc2ccccc2s1)c1cccs1 | 1 (active)
32 | CCCCCCCCc1nc(=S)[nH][nH]1 | 1 (active)
33 | O=C(Cn1nc(Cc2ccncc2)c2ccccc2c1=O)N1CCN(C(=O)c2ccco2)CC1 | 0
34 | CCc1c(C)nc(SCC(=O)N2CCc3ccccc32)[nH]c1=O | 0
35 | C/C(=N\NC(=O)c1ccc(Cl)cc1)c1ccc(Br)s1 | 1 (active)
36 | O=[N+]([O-])c1ccc(/C=N/NC(=S)Nc2ccccc2F)o1 | 1 (active)
37 | O=C(NC(=S)N1CCN(Cc2ccc3c(c2)OCO3)CC1)c1cccc(Br)c1 | 1 (active)
38 | N#CC1=C(N)SC(N)=C(C#N)C1c1c(Cl)cccc1Cl | -1 (active)
39 | CCCCn1c(-c2ccc(Cl)cc2)nc2c(=O)n(C)c(=O)[nH]c21 | 0
40 | CCC1Oc2ccc(C)cc2N(CC(=O)N(Cc2ccc(C)o2)C2CCCC2)C1=O (centres undefined) | 0
41 | CCCOC(=S)NC(=O)c1sc2ccccc2c1Cl | 1 (active)
42 | CC1CCc2c(sc(NS(=O)(=O)c3ccccc3)c2C(=O)OC(C)C)C1 (centres undefined) | 1 (active)
43 | CCc1ccc(NC(=S)NNC(=O)c2ccccc2OC(F)F)cc1 | 1 (active)
44 | COc1ccc(N2CCCn3c2nc2c3c(=O)n(Cc3ccccc3F)c(=O)n2C)c(OC)c1 | -1 (active)
45 | CCCCc1ccc(NC(=S)Nc2cccnc2)cc1 | 0
46 | COC(=O)c1ccccc1NC(=S)NC(=O)COc1ccc(C)cc1 | 0
47 | CCCN(CCC)CCCNC(=O)c1cc2c(=O)n(C)c3ccccc3c2n1C | 0
48 | CCN(Cc1ccccc1)C(c1ccccn1)c1nnnn1C1CCCCC1 (centres undefined) | 0
49 | O=C(Nc1nnc(-c2cccs2)o1)c1cccc(F)c1 | 1 (active)
50 | OCCCN=c1cc(-c2ccccc2)oc2ccc(Cl)cc12 | -0.5
51 | COc1ccc(OC)c(NC(=O)C2CC(=O)N(c3ccc(Br)cc3)C2)c1 (centres undefined) | 0
52 | Cc1cc(C)c2nc(SC(C)C(=O)NCC(=O)Nc3ccc(F)c(F)c3F)cc(C)c2c1 (centres undefined) | 1 (active)
53 | Cc1ccc(OCC(=O)NNC(=O)C(=O)NC(C)(C)C)cc1 | 1 (active)
54 | CC(C)OCCCNC(=O)c1cccc(NC(=O)c2ccccc2)c1 | 0
